The supplement of paper PMC7156485

Columns and labels:
Details in all cases: concentration: 10 µM; 24 h
HCC1569 [1] = test: cell number relative to DMSO (% of DMSO); higher = more cells (less growth inhibition / toxicity)
Outline: (§1)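 H1.0 nuclear intensity or cell number is expressed as percent of the plate control, with the median of replicates taken. HCC1569 and TDF cells were treated with compounds at 10 µM for 24 h at 37 °C, in triplicate, then fixed and immunostained for H1.0 with DAPI as a nuclear stain. HCC1569 values were smoothed to correct for positional effects.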

TDF [2] = test: as above
Outline: as §1

TDF [3] = test: H1.0 immunofluorescence intensity relative to DMSO (% of DMSO); higher = stronger H1.0 induction, active = 120 or more
Outline: as §1

HCC1569 [4] = test: H1.0 immunofluorescence intensity relative to DMSO (% of DMSO); higher = stronger H1.0 induction, active = 140 or more
Outline: as §1
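Wherever H1.0 immunofluorescence intensity relative to DMSO is given: TDF is a line of transformed human dermal fibroblasts of mesenchymal origin.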
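Wherever cell number relative to DMSO is given: TDF denotes transformed human dermal fibroblasts of mesenchymal origin.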

| Structure (SMILES) | cell number (HCC1569 [1]) | cell number (TDF [2]) | H1.0 immunofluorescence intensity (TDF [3]) | H1.0 immunofluorescence intensity (HCC1569 [4]) |
| --- | --- | --- | --- | --- |
| CN(C)C1C(=O)C(C(N)=O)=C(O)C2(O)C(=O)C3=C(O)c4c(O)ccc(Cl)c4C(O)C3CC12.Cl (centres undefined) [Demeclocycline hydrochloride] | 96.2 | 96.5 | 99.7 (inactive) | 104 (inactive) |
| COc1ccc(COc2ccc(Cc3cnc(N)nc3N)cc2OC)cc1 [cFMS Receptor Tyrosine Kinase Inhibitor] | 100 | 93.7 | 98.1 (inactive) | 130 (inactive) |
| C[Se]CCC(N)C(=O)O (centres undefined) [Selenomethionine] | 100 | 94 | 104 (inactive) | 105 (inactive) |
| C=C[C@]1(C)C[C@@H](OC(=O)CO)[C@]2(C)[C@H](C)CC[C@]3(CCC(=O)[C@H]32)[C@@H](C)[C@@H]1O | 96.4 | 115 | 106 (inactive) | 95.9 (inactive) |
| CCCCCCN(CCCCCC)C(=O)Cc1c(-c2ccc(F)cc2)[nH]c2ccccc12 [N,N-Dihexyl-2-(4-fluorophenyl)indole-3-acetamide] | 95.6 | 102 | 93.3 (inactive) | 94.3 (inactive) |
| CCN1CCN(C(=O)NC(C(=O)NC2C(=O)N3C2SC(C)(C)C3C(=O)O)c2ccccc2)C(=O)C1=O (centres undefined) [Piperacillin] | 101 | 100 | 95.4 (inactive) | 119 (inactive) |
| CON=C(C(=O)NC1C(=O)N2C(C(=O)O)=C(COC(C)=O)CSC12)c1csc(N)n1 (centres undefined) [Cefotaxime Acid] | 107 | 99.1 | 96.3 (inactive) | 103 (inactive) |
| O=[N+]([O-])c1ccc(S(=O)(=O)NCc2ccccc2)c([N+](=O)[O-])c1 [N-Benzyl-2,4-dinitrobenzenesulfonamide] | 79 | 58.4 | 117 (inactive) | 123 (inactive) |
| NC(=O)C1=CN(C2OC(COP(=O)([O-])OP(=O)([O-])OCC3OC(n4cnc5c(N)ncnc54)C(OP(=O)([O-])[O-])C3O)C(O)C2O)C=CC1.[Na+].[Na+].[Na+].[Na+] (centres undefined) [NADPH tetrasodium] | 103 | 102 | 96.9 (inactive) | 99.1 (inactive) |
| CC(=O)OCC1=C(C(=O)[O-])N2C(=O)C(NC(=O)CSc3ccncc3)C2SC1.[Na+] (centres undefined) [Cephapirin sodium] | 101 | 103 | 93.8 (inactive) | 84.4 (inactive) |
| Clc1ccc(COC(Cn2ccnc2)c2ccc(Cl)cc2Cl)c(Cl)c1 (centres undefined) [Miconazole] | 96.8 | 110 | 101 (inactive) | 114 (inactive) |
| Cn1c(=O)c2c(ncn2CC2OCCO2)n(C)c1=O [Doxofylline] | 103 | 106 | 105 (inactive) | 104 (inactive) |
| CCOC(=O)Oc1c(OC)cc(C(=O)OC2CC3CN4CCc5c([nH]c6cc(OC)ccc56)C4CC3C(C(=O)OC)C2OC)cc1OC (centres undefined) [Syrosingopine] | 94.7 | 104 | 96.8 (inactive) | 105 (inactive) |
| CCCCCCCCCCCCCC=CC(O)C(CO)NC(=O)CCCCCCCCCCCCCCC (centres undefined) [C16 Ceramide] | 96.6 | 95.3 | 102 (inactive) | 97.5 (inactive) |
| NCCCCN=C(N)N.O=S(=O)(O)O [Agmatine sulfate] | 106 | 98.2 | 88.7 (inactive) | 92.4 (inactive) |
| CC#N.Nc1nc(Nc2ccc(S(N)(=O)=O)cc2)nn1C(=O)c1c(F)cccc1F [Aurora Kinase/Cdk Inhibitor] | 62 | 39.5 | 98.1 (inactive) | 83.7 (inactive) |
| COc1cc(C(=O)OC2CC3CCC2(C)C3(C)C)ccc1O (centres undefined) [Tschimganine] | 101 | 103 | 99.6 (inactive) | 88.3 (inactive) |
| O=C(CCCN1CCN(c2ccccn2)CC1)c1ccc(F)cc1 [Azaperone] | 98.6 | 112 | 96.7 (inactive) | 103 (inactive) |
| NC1(C(=O)O)CCc2cc(C(=O)O)ccc21 (centres undefined) | 101 | 113 | 88.5 (inactive) | 84.5 (inactive) |
| CCCCCCCCC=CCCCCCCCCCC(=O)O [11(Z)-Eicosenoic acid] | 105 | 105 | 98.9 (inactive) | 101 (inactive) |
| CC(C)(C)c1cc(O)ccc1O [tert-Butylhydroquinone] | 104 | 97.2 | 96.4 (inactive) | 89.1 (inactive) |
